# According to PubChem BioAssay AID1159580 (chemical genetic matrix, 2015):
# Out of some 5,500 compounds screened, about 2,000 (36%) were called active. Not shown: some 18% with an inconclusive outcome. Cut-off read from the data, not from the text of the source: active = normalized growth mostly below about 0.91 (no sharp cut-off); inconclusive = no clear call, values can overlap the other calls; inactive = mostly above about 0.92. This is one part of the list.
# Assay: chemical genetic growth profiling, strain panel (AID 1159580);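 note: tested at 20 µM; growth read once vehicle control cultures reached saturation at 30 °C; 1 = growth at the plate median or of vehicle wells; lower values mean less growth of the strain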
# Conditions: S. cerevisiae deletion strains, growth OD
compound,measurement,setting,value
CC(=O)c1ccc(-c2ccc(Cl)c(Cl)c2)o1,normalized growth,"locus YAL013W, strain DEP1, active compounds read low",0.803 (active)
same,normalized growth,"locus YBR229C, strain ROT2, active compounds read low",0.825 (active)
same,normalized growth,"locus YCL061C, strain MRC1, active compounds read low",0.776 (active)
same,normalized growth,"locus YDL101C, strain DUN1, active compounds read low",0.661 (active)
same,normalized growth,"locus YDL134C, strain PPH21, active compounds read low",0.428 (active)
same,normalized growth,"locus YEL061C, strain CIN8, active compounds read low",0.445 (active)
same,normalized growth,"locus YGR078C, strain PAC10, active compounds read low",0.863 (active)
same,normalized growth,"locus YGR229C, strain SMI1, active compounds read low",0.956 (inactive)
same,normalized growth,"locus YHR030C, strain SLT2, active compounds read low",0.0914 (active)
same,normalized growth,"locus YHR087W, strain rtc3, active compounds read low",0.816 (active)
same,normalized growth,"locus YJL187C, strain SWE1, active compounds read low",0.807 (active)
same,normalized growth,"locus YJR043C, strain POL32, active compounds read low",0.8 (active)
same,normalized growth,"locus YJR075W, strain HOC1, active compounds read low",0.787 (active)
same,normalized growth,"locus YLR039C, strain RIC1, active compounds read low",0.207 (active)
same,normalized growth,"locus YLR058C, strain SHM2 (second series), active compounds read low",0.994 (inactive)
same,normalized growth,"locus YLR085C, strain ARP6, active compounds read low",0.112 (active)
same,normalized growth,"locus YLR262C, strain YPT6, active compounds read low",0.264 (active)
same,normalized growth,"locus YML094W, strain GIM5, active compounds read low",0.633 (active)
same,normalized growth,"locus YMR219W, strain ESC1, active compounds read low",0.877 (active)
same,normalized growth,"locus YMR263W, strain SAP30, active compounds read low",0.629 (active)
same,normalized growth,"locus YNL128W, strain TEP1, active compounds read low",0.82 (active)
same,normalized growth,"locus YNL153C, strain GIM3, active compounds read low",0.838 (active)
same,normalized growth,"locus YNL298W, strain CLA4 (second series), active compounds read low",0.373 (active)
same,normalized growth,"locus YNL322C, strain KRE1, active compounds read low",0.99 (inactive)
same,normalized growth,"locus YNR030W, strain Alg12, active compounds read low",0.483 (active)
same,normalized growth,"locus YOL006C, strain TOP1, active compounds read low",0.15 (active)
same,normalized growth,"locus YPL055C, strain LGE1, active compounds read low",0.747 (active)
same,normalized growth,"locus YPL241C, strain CIN2, active compounds read low",0.365 (active)
same,normalized growth,"locus YPR135W, strain CTF4, active compounds read low",0.213 (active)
